Counter-ions that a name gives are not always drawn.
Tested on: Saccharomyces cerevisiae
Assay: fraction of cells in G1 phase (DNA content, flow cytometry); higher = more cells with unreplicated DNA (G1 delay)
Conditions: temperature: 30 C; YPD; JTY2953 pdr5 snq2 (sensitized); drug added to: cultures diluted from stationary phase; 6-7 h
In short: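 S. cerevisiae grown in YPD at 30°C was exposed to library drugs. In one setup, overnight sensitized JTY2953 cultures were diluted 1∶200, given a final 20 µg/ml and fixed after 6–7 h, while other runs dosed dividing JTY2953 with fixation 6 h later or BY4741 with fixation 4.33 h later. Cells were ethanol-fixed, stained with SYTOX Green and analysed by flow cytometry at 10,000 events. The G1 fraction is the area of the Dean-Jett-Fox G1 peak divided by the summed G1 and G2/M areas.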

SMILES | fraction of cells in G1 phase
CCOC(=O)[C@H](CCc1ccccc1)N[C@@H](C)C(=O)N1CCC[C@H]1C(=O)O [Enalapril] (53.127 µM) | 0.511
C=CCc1ccccc1OCC(O)CNC(C)C (configuration not stated) [Alprenolol HCl] (80.2066 µM) | 0.52
Clc1cccc(Cl)c1NC1=NCCN1 [Clonidine HCl] (75.0469 µM) | 0.504
Cc1nc2c([nH]1)c(=O)n(C)c(=O)n2Cc1ccco1 [Furafylline] (76.8479 µM) | 0.463
CC(C)n1c(/C=C/[C@@H](O)C[C@@H](O)CC(=O)O)c(-c2ccc(F)cc2)c2ccccc21 [Fluvastatin Na] (48.6053 µM) | 0.464
O=C(N[C@H](CO)[C@H](O)c1ccc([N+](=O)[O-])cc1)C(Cl)Cl [Chloramphenicol] (61.8937 µM) | 0.482
O=C(CCCN1CCN(c2ccccn2)CC1)c1ccc(F)cc1 [Azaperone] (61.0864 µM) | 0.582
COc1cc(-c2ccc(=O)[nH]n2)ccc1OC(F)F [Zardaverine] (74.5651 µM) | 0.566
COc1ccc(C(=O)NCc2ccc(OCCN(C)C)cc2)cc1OC [Itopride HCl] (55.7972 µM) | 0.501
O=C(CCCCCCC(=O)Nc1ccccc1)NO [Vorinostat] (75.6716 µM) | 0.482
C[C@H]1COc2c(C3(N)CC3)c(F)cc3c(=O)c(C(=O)O)cn1c23 [Pazufloxacin] (62.8324 µM) | 0.474
CC1Cc2ccccc2N1NC(=O)c1ccc(Cl)c(S(N)(=O)=O)c1 (configuration not stated) [Indapamide] (54.6685 µM) | 0.511
N=C(N)c1ccc(OCCCCCOc2ccc(C(=N)N)cc2)cc1 [Pentamidine] (58.7494 µM) | 0.521
N.N.O=C([O-])C[O-].[Pt+2] [Nedaplatin] (65.9657 µM) | 0.545
Nc1c2c(nc3ccccc13)CCCC2 [Tacrine HCl] (100.873 µM) | 0.541
COc1ccc2c3c1O[C@H]1C[C@@H](O)C=C[C@@]31CCN(C)C2 [Galanthamine HBr] (69.5987 µM) | 0.538

SMILES | fraction of cells in G1 phase
COc1cc2nc(N3CCN(C(=O)c4ccco4)CC3)nc(N)c2cc1OC [Prazosin HCl] (47.6417 µM) | 0.487
C/N=C(/NC#N)NCCSCc1csc(NC(=N)N)n1 [Tiotidine] (64.0163 µM) | 0.478
O=C1CCC(N2C(=O)c3ccccc3C2=O)C(=O)N1 (configuration not stated) [Thalidomide] (77.4486 µM) | 0.464
CN(C)CCC[C@@]1(c2ccc(F)cc2)OCc2cc(C#N)ccc21 [Escitalopram] (61.652 µM) | 0.496
CN(C)CCC=C1c2ccccc2CCc2ccccc21 [Amitriptyline HCl] (63.7146 µM) | 0.418
CCN(CC)C(=O)/C(C#N)=C/c1cc(O)c(O)c([N+](=O)[O-])c1 [Entacapone] (65.5109 µM) | 0.508
CCn1cc(C(=O)O)c(=O)c2cc(F)c(N3CCNC(C)C3)c(F)c21 (configuration not stated) [Lomefloxacin HCl] (56.9223 µM) | 0.489
COc1ccccc1OCCNCC(O)COc1cccc2[nH]c3ccccc3c12 (configuration not stated) [Carvedilol] (49.2022 µM) | 0.525
N[C@@H](Cc1cc(I)c(Oc2cc(I)c(O)c(I)c2)c(I)c1)C(=O)O (25.7441 µM) | 0.486
NNC(=O)c1ccncc1 [Isoniazid] (145.834 µM) | 0.518
Cc1ccc(N(CC2=NCCN2)c2cccc(O)c2)cc1 [PhentolamineHCl] (62.9327 µM) | 0.505
CS(=O)(=O)CCNCc1ccc(-c2ccc3ncnc(Nc4ccc(OCc5cccc(F)c5)c(Cl)c4)c3c2)o1 [Lapatinib] (34.4192 µM) | 0.565
CN(C)c1ccc(O)c2c1C[C@H]1C[C@H]3[C@H](N(C)C)C(=O)C(C(N)=O)=C(O)[C@@]3(O)C(=O)C1=C2O [Minocycline HCl] (43.717 µM) | 0.51
Cc1oncc1C(=O)Nc1ccc(C(F)(F)F)cc1 [Leflunomide] (74.0157 µM) | 0.555
CC1(C)S[C@@H]2[C@H](NC(=O)COc3ccccc3)C(=O)N2[C@H]1C(=O)O [Pencillin v potassium] (57.2429 µM) | 0.461
CC(C)(O)c1ccccc1CC[C@@H](SCC1(CC(=O)O)CC1)c1cccc(/C=C/c2ccc3ccc(Cl)cc3n2)c1 [Montelukast] (34.1181 µM) | 0.532

From the supplement of paper PMC3342239
